PubChem BioAssay AID602127 (Broad Institute, 2011)
Results with a measured potency or affinity are listed apart. The source made the active and inactive calls.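 How the source made its calls: active means every repeat test judged active, meaning a falling signal with potency within twice the top valid dose; inconclusive means repeat tests disagree on the call; inactive means every repeat test inactive, including signal moving upward.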

These compounds were tested against Cyclin-dependent kinase 2 (Homo sapiens) (UniProt P24941) (assay: CDK2 kinase inhibitors, off-target check, dose response, selectivity assay for Dyrk1A inhibitor project, biochemical, cherry-picked samples (AID 602127)). Conditions: CDK2/cyclin A kinase, ADP-Glo luminescence, 60 min; series mostly up to 10 µM.

outcome, inactive:
Cc1nc(N)sc1-c1csc(Nc2ccccc2)n1, Fc1c(-c2ccc3ncnc(NCc4cccs4)c3c2)ccc2c1OCO2, Cc1ccc(CNc2ncnc3ccc(-c4ccc5c(c4)OCO5)cc23)o1, Cc1ccnc(NC(=O)c2cccc(S(=O)(=O)N3CCN(c4ccccc4)CC3)c2)c1, Cc1cc(NCCCn2ccnc2)n2ncc(-c3ccc(Cl)cc3)c2n1, CC(=O)Nc1cccc(NC(=O)c2cc3ccccc3o2)c1, CN(Cc1nccs1)c1ncnc2ccc(-c3ccc4c(c3)OCO4)cc12, c1nc(NCC2CCCO2)c2cc(-c3ccc4c(c3)OCO4)ccc2n1 (stereo unspecified), CCOC(=O)c1ccc2ncc(C(=O)OCC)c(Nc3ccc(N4CCOCC4)cc3)c2c1, O=C(Nc1nc(-c2ccncc2)cs1)c1ccco1, Cc1nc(CNc2ncnc3ccc(-c4ccoc4)cc23)cs1, CC(Nc1nc(-c2cccnc2)nc2ccccc12)c1ccc(F)cc1 (stereo unspecified), CN(C)S(=O)(=O)c1ccc(NC(=O)c2cc3ccccc3o2)cc1, c1csc(CCNc2ncnc3ccc(-c4ccc5c(c4)OCO5)cc23)c1, CCCNc1ncnc2ccc(-c3ccc4c(c3)OCO4)cc12, FC(F)(F)c1cccc(Nc2nccc(-c3ccc4c(c3)OCO4)n2)c1, c1cncc(CNc2ccnc(-c3ccc4[nH]ncc4c3)n2)c1, O=c1cc(-c2ccccc2Cl)oc2c(NS(=O)(=O)c3ccccc3C(F)(F)F)ccc(O)c12, O=C(COc1ccccc1)Nc1cccc(-c2cn3cccnc3n2)c1, COCCNC(=O)c1ccc2c(c1)nc(C)n2-c1cccc(F)c1, Clc1ccc(CNc2ccnc(-c3ccc4[nH]ncc4c3)n2)cc1Cl, CCCC(=O)Nc1nc(-c2ccc3c(c2)OCCO3)cs1, CCOC(=O)c1ccc(-c2ccc3ncnc(N(C)Cc4sccc4C)c3c2)o1, COc1cccc(Nc2nc(NCCO)c3ccccc3n2)c1, NC(=O)c1c(NC(=O)c2ccc(N3C(=O)CCC3=O)cc2)sc2c1CCCC2, Fc1cccc(Nc2nc(-c3ccncc3)nc3ccccc23)c1, CCN(Cc1cccs1)c1ncnc2ccc(-c3ccc4c(c3)OCO4)cc12, O=C(NCc1ccco1)c1sc2ccccc2c1Cl, Cc1csc(CN(C)c2ncnc3ccc(-c4ccc5c(c4)OCO5)cc23)n1, CN(C)S(=O)(=O)c1ccc(Cl)c(C(=O)Nc2cccc3ncccc23)c1, COc1cccc(-c2sc3ccccc3c2-c2ccc(OCCN3CCCC3)cc2)c1
